Experimental data as given in the supplement of paper PMC10105736.
A number with no mark means an inactive call.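 Rule for the calls: active = MAPPIT score above the 99th percentile of random reference set scores in the same batch; inactive = at or below it.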

Assays:
Test in all cases: MAPPIT interaction score (arbitrary units); higher = stronger binary interaction signal, active = hit call of the paper
Elal = conditions: MAPPIT configuration: N-N; pair source set: Finley_Y2H
Gem2 = conditions: MAPPIT configuration: N-N; pair source set: Lit-BM-16
Smn = conditions: MAPPIT configuration: N-N; pair source set: screen_2
GILT1 = conditions: MAPPIT configuration: N-N; pair source set: Curagen_low_conf
Mad1 = conditions: MAPPIT configuration: N-N; pair source set: screen_1
EndoB = conditions: MAPPIT configuration: N-N; pair source set: screen_2
FoxP = conditions: MAPPIT configuration: N-N; pair source set: Curagen_high_conf
Fkbp12 = conditions: MAPPIT configuration: N-N; pair source set: DPIM
Eato = conditions: MAPPIT configuration: N-N; pair source set: Lit-BS-16
eIF3m = conditions: pair source set: Lit-BM-16
pnr = conditions: MAPPIT configuration: N-N; pair source set: DPIM
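Note: HEK293T cells with Epo stimulation, STAT-responsive firefly luciferase reporter, fold induction versus unstimulated cells divided by the larger fold induction of two negative controls lacking either bait or prey.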

B1: mgr (protein)
chain: MTGIMDSVEMPKLPENQKTFAGIPEAVFLEEIDTFMSQPENENCEKVLQRLDEQHGKYRFMACNLEARRRKLKSQIPDLERSLEMVNVLRKEDEERETQFLLSDQVFIKTLVPPTKTVYLWLGASVMLEYPLDEAEALLNQNITSAVGNLKSVEHDQDFLRDQITTTEVNMARVYNWGVKKRQAATKTTATTPS
Binder B1 has an MAPPIT interaction score (Elal) of 0.515.

B2: Smn (protein)
chain: MSDETNAAVWDDSLLVKTYDESVGLAREALARRLADSTNKREEENAAAAEEEAGEISATGGATSPEPVSFKVGDYARATYVDGVDYEGAVVSINEEKGTCVLRYLGYENEQEVLLVDLLPSWGKRVRREQFLIAKKDEDEQLSRPKASAGSHSKTPKSSRRSRISGGLVMPPMPPVPPMIVGQGDGAEQDFVAMLTAWYMSGYYTGLYQGKKEASTTSGKKKTPKK
B2 was tested, and the MAPPIT interaction score (Gem2) was 6.28 (active) and the MAPPIT interaction score (Smn) was 6.24 (active).

B3: me31B (protein)
chain: MMTEKLNSGHTNLTSKGIINDLQIAGNTSDDMGWKSKLKLPPKDNRFKTTDVTDTRGNEFEEFCLKRELLMGIFEKGWERPSPIQEAAIPIALSGKDVLARAKNGTGKTGAYCIPVLEQIDPTKDYIQALVMVPTRELALQTSQICIELAKHLDIRVMVTTGGTILKDDILRIYQKVQLIIATPGRILDLMDKKVADMSHCRILVLDEADKLLSLDFQGMLDHVILKLPKDPQILLFSATFPLTVKNFMEKHLREPYEINLMEELTLKGVTQYYAFVQERQKVHCLNTLFSKLQINQSIIFCNSTQRVELLAKKITELGYCCYYIHAKMAQAHRNRVFHDFRQGLCRNLVCSDLFTRGIDVQAVNVVINFDFPRMAETYLHRIGRSGRFGHLGIAINLITYEDRFDLHRIEKELGTEIKPIPKVIDPALYVANVGASVGDTCNNSDLNNSANEEGNVSK
Binder B3 has an MAPPIT interaction score (GILT1) of 0.228 and an MAPPIT interaction score (Mad1) of 0.203.

B4: RpS20 (protein)
chain: MAAAPKDIEKPHVGDSASVHRIRITLTSRNVRSLENVCRDLINGAKNQNLRVKGPVRMPTKTLRITTRKTPCGEGSKTWDRFQMRIHKRIIDLHSPSEIVKKITSINIEPGVEVEVTIAN
In the case of B4, the MAPPIT interaction score (EndoB) is reported as 3.62 (active).

B5: mats (protein)
chain: MDFLFGSRSSKTFKPKKNIPEGTHQYDLMKHAAATLGSGNLRNAVALPDGEDLNEWVAVNTVDFFNQINMLYGTITEFCTEETCGIMSAGPKYEYHWADGLTVKKPIKCSAPKYIDYLMTWVQDQLDDETLFPSKIGVPFPKNFHSSAKTILKRLFRVYAHIYHQHFTEVVTLGEEAHLNTSFKHFIFFVQEFNLIERRELAPLQELIDKLTAKDERQI
In the case of B5, the MAPPIT interaction score (FoxP) is reported as 1.25.

B6: sigmar (protein)
chain: MADNVFKSHDIGLRAQKKILSRMATKNIAKTFIDGTTASLLDNLYRLCKMHTGNKAKAEKLIKNIIKIVIKIGVLHRNNQFSDEELQKAELFKRKFQNTQLSIISFYEVDFTFDLPYLQKSIAESQVALKSIVQPHLTEKSLGRIDEVFDFFGEEALLETAFRPDSPYREVMGKIVADINAAMETGDI
Binder B6 has an MAPPIT interaction score (Fkbp12) of -0.294.

B7: eIF3f1 (protein)
chain: MSALNLTVRVHPVVLFQVVDAFERRNADSHRVIGTLLGSVDKGVVEVTNCFCVPHKEHDDQVEAELSYALDMYDLNRKVNSNESVVGWWATGNDVTNHSSVIHEYYARECNNPVHLTVDTSLQGGRMGLRAYVCIQLGVPGGKSGCMFTPIPVELTSYEPETFGLKLLQKTVGVSPAHRPKTVPPMLDLAQISEASTKLQSLLDLILKYVDDVIAHKVTPDNAVGRQLLDLIHSVPHMTHEQFTQMFNANVRNLLLVITLSQLIKTQLQLNEKLTFLPTA
In the case of B7, the MAPPIT interaction score (Eato) is reported as 0.224, the MAPPIT interaction score (eIF3m; MAPPIT configuration: N-C) is reported as 3.45 and the MAPPIT interaction score (eIF3m; MAPPIT configuration: N-N) is reported as 5.78 (active). It also gave an MAPPIT interaction score (pnr) of -0.504.
